Drawing on PubChem BioAssay (NCI), this text covers growth for 13 molecules.

Compounds without any hit were thinned out: in the full panel of roughly 83,000, 20% have a hit.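 Negative percent growth values reflect cell death: -40 means 40% of the cells present at the start died, and -100 means all died.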 A number with no mark means an inactive call. Activity calls are given as the source filed them. The calls were made as follows: active = growth percent below 10; inactive = the rest.

Test systems include HCT-15 colon; HT29 colon; SNB-75 CNS; SNB-19 CNS; U251 CNS; PC-3 prostate; SK-MEL-5 melanoma; UACC-62 melanoma; LOX IMVI melanoma; SK-MEL-28 melanoma.
Common to all, as to test: NCI-60 one-dose screen, 48 h (100 = growth as untreated, 0 = no growth, -100 = all killed)
Common to all, as to details: 10 µM unless noted

Regarding `Nc1ccc([N+](=O)[O-])cc1N=C/C=C/c1ccccc1`, the growth was 42.9% with HCT-15 colon; 28.6% in the assay on HT29 colon; 86.6% in the assay on SNB-75 CNS; 72.2% with SNB-19 CNS; 56.9% in the assay with U251 CNS; 72.4% in the assay on PC-3 prostate. The growth was 56.5% in the assay with SK-MEL-5 melanoma, 63.2% with UACC-62 melanoma, 49% with LOX IMVI melanoma and 94.8% in the assay with SK-MEL-28 melanoma.
As to `CCOC(=O)c1c(NC(=O)c2ccc(C(C)(C)C)cc2)sc2cc(O)ccc12`, the growth in the assay on HCT-15 colon is 70.3%; with HT29 colon, 80.6%; with SNB-75 CNS, 104%; with SNB-19 CNS, 111%; with U251 CNS, 96.9%; in the assay with PC-3 prostate it was 105%. Also, the growth in the assay with SK-MEL-5 melanoma was 98.1%; in the assay with UACC-62 melanoma it was 101%; in the assay with LOX IMVI melanoma it was 87%; in the assay with SK-MEL-28 melanoma it was 99.1%.
Take `O=C1/C(=C/c2cccc([N+](=O)[O-])c2)COc2ccc(O)cc21`: the growth was -9.57% (active) in the assay on HCT-15 colon; 3.32% (active) in the assay on HT29 colon; 79.4% with SNB-75 CNS; 72.2% in the assay with SNB-19 CNS; 2.17% (active) in the assay on U251 CNS; 42.9% in the assay with PC-3 prostate. Further, the growth with SK-MEL-5 melanoma is 89.1%; in the assay with UACC-62 melanoma it was 59.4%; with LOX IMVI melanoma, -80.6% (active); in the assay on SK-MEL-28 melanoma it was 82.7%.
Regarding `c1ccc(CNc2ccc3nc(CCC4CCCCC4)[nH]c3c2)cc1`, the growth was 26.8% with HCT-15 colon; 13.8% in the assay on HT29 colon; 84.9% with SNB-75 CNS; 80.4% in the assay with SNB-19 CNS; 63.6% in the assay on U251 CNS; 62.5% in the assay with PC-3 prostate. Further, the growth with SK-MEL-5 melanoma is 43.2%; in the assay on UACC-62 melanoma, 59.6%; in the assay with LOX IMVI melanoma it was 79.4%; with SK-MEL-28 melanoma, 80%.
As for `COP(=O)(OC)c1nnn(-c2cccc([N+](=O)[O-])c2)c1C`, the growth in the assay on HCT-15 colon was 106%; in the assay on HT29 colon, 105%; with SNB-75 CNS, 93.6%; in the assay with SNB-19 CNS, 105%; in the assay with U251 CNS, 99.7%; in the assay on PC-3 prostate, 98.7%. For the same molecule, the growth was 100% with SK-MEL-5 melanoma, 99.2% in the assay on UACC-62 melanoma, 96% with LOX IMVI melanoma and 113% in the assay on SK-MEL-28 melanoma.
On to `O=C(CN1C(=O)/C(=C/c2ccco2)SC1=S)NCCc1c[nH]c2ccc(F)cc12`, for which the growth in the assay with HCT-15 colon was 101%; in the assay with HT29 colon, 112%; in the assay with SNB-75 CNS it was 78%; in the assay with SNB-19 CNS it was 102%; in the assay on U251 CNS, 103%; in the assay on PC-3 prostate, 94%. The growth is 99.6% in the assay with SK-MEL-5 melanoma, 87.8% in the assay with UACC-62 melanoma, 96.9% in the assay on LOX IMVI melanoma and 112% in the assay with SK-MEL-28 melanoma.
On to `CC12CCC(/C(=C/NNc3ccc([N+](=O)[O-])cc3[N+](=O)[O-])C1=O)C2(C)C` (stereo not given), for which the growth with HCT-15 colon is 23%; with HT29 colon it was 52.6%; in the assay with SNB-75 CNS it was 136%; with SNB-19 CNS it was 94.1%; in the assay with U251 CNS, 58.4%; with PC-3 prostate, 59.5%. Further, the growth in the assay with SK-MEL-5 melanoma was 65.5%; in the assay on UACC-62 melanoma, 64.5%; in the assay with LOX IMVI melanoma it was 56.5%; with SK-MEL-28 melanoma, 83.5%.
Take `COc1ccc(NC(=O)c2sc3nc4c(cc3c2N)CCCC4)cc1`: the growth in the assay on HCT-15 colon was 28.6%; with HT29 colon it was 0.414% (active); in the assay on SNB-75 CNS, 17.3%; in the assay on SNB-19 CNS, 34.7%; in the assay with U251 CNS it was 22.6%; with PC-3 prostate, 26.9%. In addition, the growth with SK-MEL-5 melanoma was 5.04% (active); in the assay on UACC-62 melanoma it was 43%; in the assay on LOX IMVI melanoma, 35.8%; in the assay with SK-MEL-28 melanoma, 62.3%.
For the molecule `O=C(CSc1nc2ccc([N+](=O)[O-])cc2[nH]1)Nc1cccc([N+](=O)[O-])c1`, the growth is 54.4% in the assay with HCT-15 colon; 57.6% in the assay with HT29 colon; 49.5% with SNB-75 CNS; 64.2% in the assay on SNB-19 CNS; 41.5% in the assay on U251 CNS; 44.8% in the assay on PC-3 prostate. Besides, the growth was 19.7% in the assay on SK-MEL-5 melanoma, 21.1% in the assay on UACC-62 melanoma, 57.8% in the assay on LOX IMVI melanoma and 55.7% with SK-MEL-28 melanoma.
`CC/C(Cc1ccccc1)=C(\c1ccc(OCCN2CCCCCC2)cc1)c1ccc(OC(=O)NCc2ccccc2)cc1`: the growth was 9.25% (active) with HCT-15 colon; 5.23% (active) in the assay on HT29 colon; 66.4% in the assay with SNB-75 CNS; 72.5% in the assay with SNB-19 CNS; 49.6% with U251 CNS; 54.8% in the assay with PC-3 prostate. For the same molecule, the growth in the assay on SK-MEL-5 melanoma was 72.5%; in the assay with UACC-62 melanoma, 75.3%; in the assay with LOX IMVI melanoma, 4.35% (active); in the assay with SK-MEL-28 melanoma it was 87.2%.
For the molecule `COc1ccc2nc3cc(Cl)ccc3c(NCCN)c2c1`, the growth was -37.7% (active) in the assay with HCT-15 colon; -42.5% (active) in the assay on HT29 colon; 91.6% with SNB-75 CNS; 7.75% (active) in the assay on SNB-19 CNS; -81.4% (active) in the assay with U251 CNS; 6.63% (active) in the assay on PC-3 prostate. For the same molecule, the growth was 79.6% in the assay on SK-MEL-5 melanoma, -71.2% (active) with UACC-62 melanoma, -86.4% (active) in the assay on LOX IMVI melanoma and -65.8% (active) with SK-MEL-28 melanoma.
As to `Cc1nc2sc(C(=O)Nc3cccc(Cl)c3)c(N)c2cc1C(O)c1ccccc1` (stereo not given), the growth in the assay on HCT-15 colon is 14.2%; in the assay with HT29 colon, 14.9%; in the assay with SNB-75 CNS it was 46.9%; in the assay on SNB-19 CNS it was 33.4%; with U251 CNS, 10.2%; in the assay with PC-3 prostate, 28.1%. Besides, the growth is 11% in the assay with SK-MEL-5 melanoma, 31.5% with UACC-62 melanoma, 45.3% in the assay on LOX IMVI melanoma and 56% in the assay on SK-MEL-28 melanoma.
With `CCCCCSB(SCCCCC)c1ccccc1`, the growth is 96.8% in the assay on HCT-15 colon; 96.4% in the assay with HT29 colon; 78.7% in the assay with SNB-75 CNS; 96.6% in the assay on SNB-19 CNS; 99.7% with U251 CNS; 97.2% with PC-3 prostate. The growth with SK-MEL-5 melanoma is 105%; in the assay with UACC-62 melanoma it was 105%; in the assay with LOX IMVI melanoma it was 96.8%; in the assay with SK-MEL-28 melanoma it was 110%.
